Bioassay records as filed in PubChem.
Compounds with a hit are over-represented: about 2.3% of the library has one in this group of screens.
UbGFP stabilizer – Ubiquitin-GFP Assay; 67,000 tested, under 10 active; Potency, µM (titrated, usually from 45.9 µM), without a hit: top-dose activation (GFP accumulation), usual class: activators; Ubiquitin-GFP reporter cells, proteasome inhibition, GFP fluorescence; response scale: untreated = 0%, 10 µM MG-132 = 100%; AID 526, 2006; active means well fitted activation curve with a large enough effect, not every such curve was filed as active; inconclusive means small, poorly fitted or top-dose-only effect, or another doubt; inactive means no such curve, though single readings can be large or run the other way; further: potency means the concentration at half of the fitted maximal effect
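U2OS cells stably expressing ubiquitin(G76V)-GFP, seeded overnight in 0.5% FBS medium, were exposed to compounds (qHTS, 46 uM to 2.9 nM) for 4 hr at 37 °C. GFP-positive cells were counted by laser cytometry (488 ex/515 em), normalized between basal and 10 uM MG-132.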
GFP derepression – qHTS Assay for Epigenetic Modulators; Potency, µM (titrated, usually from 46.1 µM), without a hit: at the top dose GFP derepression (activation); actives 0.09% (n = 68,000); AID 597, 2007; mouse C127i GFP locus derepression, cytometry, 30 h; further: % of control where 0% means no effect
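Murine C127i mammary cells carrying a silenced, stably integrated CMV-driven GFP reporter were treated with compound for 30 hours at 37 C. After PBS washes, GFP-positive cells were counted by laser-scanning microplate cytometry.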
Tau fil binding – qHTS Assay for Tau Filament Binding; AID 596, 2007; recombinant tau filaments, thioflavin S fluorescence, 15 h; filaments grown with octadecylsulfate alongside compound; actives 2% (n = 71,000); Potency, µM (top dose mostly 57.1 µM), without a hit: at the top dose activity change, negative = inhibition;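 further: potency means the concentration at half of the fitted maximal effect; on the % scale 0 is the no-effect control and ±100 the full control effect; actives lower thioflavin S fluorescence by blocking filaments or displacing dye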
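Tau 2 uM in ThS buffer dispensed; compound added; 60 uM ODS added (finals 1 uM tau, 30 uM ODS); 15 h 37 C; fluor ex450/em510.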
HBB splice mod – qHTS Assay for Modulators of Hemoglobin Beta Chain Splicing; AID 925, 2007; Potency, µM (top dose mostly 46.1 µM), for inactives: top-dose activation, most hits filed as activators; actives 0.06% (n = 65,000); HBB splicing reporter cell assay, activation; EGFP reporter with mutant IVS2-654 intron; response scale: normalised to 500 nM splice-correcting PNA; further: potency means the concentration at half of the fitted maximal effect; 0% is about no effect
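Compounds were applied for 2 days to HeLa EGFP-654 cells, 500/well in Optimem with 2% FCS. The reporter's EGFP is disrupted by mis-splicing of beta-globin intron IVS2-654. Readout: summed well GFP fluorescence from 488 nm laser scanning; reference was 500 nM antisense […] 654 PNA.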
ALOX15B inhib – qHTS Assay for Inhibitors of 15-hLO-2 (15-human lipoxygenase 2); purified 15hLO-2, xylenol orange hydroperoxide absorbance; Potency, µM (doses to about 57.1 µM), for inactives: top-dose activity change, negative = inhibition, hits mostly inhibitors; actives 0.56% (n = 110,000); further: potency means the concentration at half of the fitted maximal effect; on the % scale 0 is the no-effect control and ±100 the full control effect; nearly all actives have a fitted effect of over 60% in size
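Read-out: hydroperoxide product oxidises ferrous iron, measured as xylenol orange complex via the 573-to-405 nm absorbance ratio after 30 min. Reaction: 50 nM enzyme, 15 min compound preincubation, 45 uM arachidonic acid, 90 min RT, Hepes pH 7.5 with Triton X-100.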
15-hLO inh – qHTS Assay for Inhibitors of 15-hLO (15-human lipoxygenase); Polyunsaturated fatty acid lipoxygenase ALOX15 (Homo sapiens), P16050; purified 15hLO-1, xylenol orange hydroperoxide absorbance; Potency, µM (top dose mostly 57.1 µM), without a hit: at the top dose activity change, negative = inhibition, actives largely listed as inhibitors; actives 1.4% (n = 74,000); AID 887, 2007; further: potency means the concentration at half of the fitted maximal effect; on the % scale 0 is the no-effect control and ±100 the full control effect; nearly all actives have a fitted effect of over 55% in size
Target sequence (P16050 whole entry, looked up): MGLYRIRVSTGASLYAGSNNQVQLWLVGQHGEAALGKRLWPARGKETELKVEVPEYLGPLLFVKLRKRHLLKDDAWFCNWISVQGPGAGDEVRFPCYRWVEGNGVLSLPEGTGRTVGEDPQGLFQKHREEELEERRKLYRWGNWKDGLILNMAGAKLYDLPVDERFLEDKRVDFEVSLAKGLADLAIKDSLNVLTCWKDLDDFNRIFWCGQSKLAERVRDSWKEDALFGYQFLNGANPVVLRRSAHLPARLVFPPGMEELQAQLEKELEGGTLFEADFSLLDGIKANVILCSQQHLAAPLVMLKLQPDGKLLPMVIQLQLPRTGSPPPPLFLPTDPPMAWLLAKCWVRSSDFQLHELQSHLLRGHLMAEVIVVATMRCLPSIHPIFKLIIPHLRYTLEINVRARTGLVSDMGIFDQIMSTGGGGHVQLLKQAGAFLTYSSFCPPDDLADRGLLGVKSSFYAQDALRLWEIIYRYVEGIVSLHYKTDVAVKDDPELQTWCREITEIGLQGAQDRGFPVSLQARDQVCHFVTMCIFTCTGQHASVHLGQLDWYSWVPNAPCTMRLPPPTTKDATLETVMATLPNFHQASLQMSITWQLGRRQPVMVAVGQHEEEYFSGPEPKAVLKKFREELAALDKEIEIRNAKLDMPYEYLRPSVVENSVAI
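Compounds were preincubated 15 min at room temperature with 40 nM purified human enzyme (25 mM Hepes pH 7.5, 0.01% Triton X-100); 50 uM arachidonic acid reacted 6 min. Fe-xylenol orange detection, 30 min, absorbance ratio 573/405 nm.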
* = called active by the depositor; i = inactive; ? = inconclusive; . = no result given; [ ] = remark or other dose. Unless noted, the call rests on the fitted dose curve; in most records, active means well fitted curve in the direction sought with a large enough effect; inconclusive means small, poorly fitted or top-dose-only effect, or another doubt; inactive means no such curve, though single readings can be large; an effect the other way counts as inactive or inconclusive.

SMILES | UbGFP stabilizer | GFP derepression | Tau fil binding | HBB splice mod | ALOX15B inhib | 15-hLO inh
O=C(O)/C=C\C(=O)Nc1ncn[nH]1 | -3%[9.17 µM] | -2%[9.22 µM] | 6%[11.4 µM] | 3%[9.22 µM] | -10%[11.4 µM] | 5%[11.4 µM]
Cc1ccccc1-c1cncnc1NCc1cccs1 | -3% | 0%[9.22 µM] | 1% | -1% | 30% | -5%
CCOc1ccc2[nH]c(C)cc(=O)c2c1 | -2% | . | -20% | -2% | -4% | -5%
COc1ccccc1C[C@@H](Cc1nc2ccccc2[nH]1)c1nc2ccccc2[nH]1 | 2% | -2%[9.22 µM] | 44% | . | . | .
CCc1nc(Nc2ccccc2)c2oc3ccccc3c2n1 | . | . | . | . | 4% | .
S=C(Nc1ccccn1)c1ccccn1 | 5% | 4µM* | 25µM* | 0%[9.22 µM] | -25% | -17%
COC(=O)c1ccc(CCc2cc(O)ccc2O)cc1 | -1%[9.17 µM] | 10%[9.22 µM] | 3%[11.4 µM] | 3%[9.22 µM] | 12%[11.4 µM] | 1.6µM*
COCCn1c(=N)c(C(=O)NCCc2ccccc2)cc2c(=O)n3cccc(C)c3nc21 | 2% | -3% | 3.2µM* | 1%[9.22 µM] | . | 4%
COc1ccc2[nH]cc(CCNc3ccnc(-c4ccc(C(=O)N(C)C)cc4)n3)c2c1 | -2% | 6%[9.22 µM] | -6% | 0% | -6% | 7%
O=C(CSc1nc2ccc(S(=O)(=O)N3CCOCC3)cc2[nH]1)N1CCOCC1 | -3% | 6% | -10% | 0%[57.5 µM] | -15% | 7.9µM*
N#Cc1c(-c2ccco2)cc(-c2ccccn2)nc1N | -7% | 7% | -11% | -1% | 17% | 0%
CCOC(=O)N1CCN(c2nc(SC)nc3sc4c(c23)CC(C)(C)OC4)CC1 | 0% | 6% | 16µM* | -1% | 6% | ?
CC(=O)N1CCN(c2ccc(NC(=O)c3ccc4c(c3)OCCO4)cc2)CC1 | 4% | -2% | -24% | . | -1% | -2%
O=C(NCCN1CCCC1)c1ccc(-n2c(=O)c(=O)[nH]c3ccccc32)cc1 | . | . | . | . | . | -4%
COC(=O)/C(C#N)=C1/SC=C(C)N1c1ccccc1 | . | 0%[20.6 µM] | . | . | 3% | .
COc1ccc2nc(NC(=O)c3cnccn3)sc2c1 | -5% | -2% | 5µM* | -3% | -1% | 6%
C=CCN1C(=O)S/C(=C\c2ccc(N3CCOCC3)cc2C)C1=O | . | . | . | . | -3% | .
O=C1CCCC2=C1C(c1ccco1)Nc1ccc(C(=O)c3ccccc3)cc1N2 (centres undefined) | 6% | -3% | 6.3µM* | 5% | -9% | 2.5µM*
O=C(O)[C@@H]1[C@@H]2C[C@H]([C@@H](Br)[C@H]2N2C(=O)CCC2=O)[C@@H]1C(=O)O | -5%[9.17 µM] | -1%[9.22 µM] | -3%[11.4 µM] | 6%[9.22 µM] | 1%[11.4 µM] | 17%[11.4 µM]
Cc1ccccc1OCCCC(=O)Nc1ccc(N2CCOCC2)cc1 | 3%[9.17 µM] | -2% | 3.2µM* | 0%[0.0738 µM] | -11% | -25%[11.4 µM]
Nc1ncnc2nc(-c3ccc(N4CCOCC4)nc3)cc(-c3cccc(Br)c3)c12 | . | . | . | 0% | 46% | 10µM*
O=C(O)c1cc2nc3c(c(C(F)(F)F)n2n1)CCc1ccccc1-3 | 6%[9.17 µM] | -2% | -4%[11.4 µM] | 2%[0.0738 µM] | 1% | -4%[11.4 µM]
COc1ccc2c(c1OC)C(Cc1ccccc1)N1CCc3cc4c(cc3C1C2)OCO4 (centres undefined) | . | . | . | . | -4% | 131%[25.6 µM]
CC(C)(C)c1ccc(S(=O)(=O)/C=C\C#N)cc1 | -7% | 0% | 24% | 0% | -1% | -8%
c1ccc(-c2nc(N3CCCCCC3)c3ccccc3n2)nc1 | -3% | 2% | 13µM* | 0% | 49% | 25%
SMILES | UbGFP stabilizer | GFP derepression | Tau fil binding | HBB splice mod | ALOX15B inhib | 15-hLO inh
O=C(O)c1cc(-c2ccc(-c3ccccc3)cc2)nc2cc3ccccc3cc12 | -10%[9.17 µM] | -3%[9.22 µM] | -14%[11.4 µM] | 2%[9.22 µM] | -10%[11.4 µM] | 9%[11.4 µM]
CCOc1cccc2oc(-c3ccccc3Cl)cc(=O)c12 | . | . | . | . | -11%[0.0915 µM] | .
Cc1ccc2nc(-c3ccc(N)cc3)sc2c1S(=O)(=O)O | . | . | -5% | 1% | -15% | -22%
Nc1ccc(O)cc1C(=O)OCC(=O)C12CC3CC(CC(C3)C1)C2 | -3% | 0% | -27% | 0%[57.5 µM] | 5µM* | 13µM*
CCc1ccc2oc(-c3cc(N)cc(C)c3O)nc2c1 | -4% | 0% | 13µM* | 0% | 17% | -17%
CN(C(=O)c1ccccc1C(=O)O)C1CC(C)(C)NC(C)(C)C1 | -7% | . | -11% | 1% | . | ?
CCOc1ccccc1NC(=O)CC1Nc2cc(C)c(C)cc2NC1=O (centres undefined) | -10% | 1% | 4µM* | -1% | -16% | ?
O=C1C=CC(=O)C2=C1C1c3ccccc3C2c2ccccc21 | . | . | . | 0% | 2µM* | 0.79µM*
COCCn1c(=O)cnc2cnc(OC)nc21 | 1% | 2%[9.22 µM] | 50% | 0% | -7% | 9%
Nc1cc(N)cc(-c2nc3ccccc3[nH]2)c1 | -1% | 0% | 6.3µM* | . | 41% | 0%
C=C(C)CSC1=C(C#N)C(c2ccccc2Cl)CC(=O)N1 (centres undefined) | -4% | 9% | -6% | 0%[57.5 µM] | -22% | 16µM*
